# Values without a mark were called inactive. Records with an inconclusive call do not appear. A call without a number means that no potency is given here. Calls of active or inactive are those of the source. Unless noted, the call rests on the fitted dose curve.
# Key:
# [1] = Nuclear factor erythroid 2-related factor 2/antioxidant responsive element (Nrf2/ARE) small molecule agonists: qHTS cell viability counter screen in human keratinocytes (AID 1919968; active means well fitted curve in the direction sought with a large enough effect in the repeat runs; an effect the other way counts as inactive or inconclusive; further: nearly all actives have a fitted effect of over 55% in size)
# Method in brief: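 Seed 1,500 KeratinoSens cells per well, then incubate 5 h at 37 C/5% CO2. Add compounds in DMSO and incubate 23 h. Add CellTiter-Fluor, wait 1 h and read fluorescence.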
# [2] = Nuclear factor erythroid 2-related factor 2/antioxidant responsive element (Nrf2/ARE) small molecule agonists: luciferase reporter gene qHTS assay in human keratinocytes (AID 1919969); further: nearly all actives have a fitted effect of over 35% in size; further: potency means the concentration at half of the fitted maximal effect
# [3] = molecular target: Gonadotropin-releasing hormone receptor (Homo sapiens) (UniProt P30968); assay: Human gonadotropin-releasing hormone receptor (GnRHR) small molecule agonists, calcium flux assay in GnRHR-HEK293 cells (AID 1920063); further: nearly all actives have a fitted effect of over 35% in size
# Method in brief: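 Cells: HEK293 stably expressing human GnRHR. Steps: overnight (18 h) culture, 1 h calcium dye loading at 37 C, compound addition, kinetic fluorescence read at 480/540 nm. Each compound tested at 15 concentrations in triplicate.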
# [4] = molecular target: KiSS-1 receptor (Homo sapiens) (UniProt Q969F8); assay: Human kisspeptin (KISS1R) small molecule agonists, calcium flux assay in KISS1R-HEK293 cells (AID 1920064; active means well fitted curve in the direction sought with a large enough effect in the repeat runs; an effect the other way counts as inactive or inconclusive)
# Method in brief: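 Cells plated and incubated 18 h; dye added, 1 h at 37 C; compounds in DMSO pinned in; signal read at 480/540 nm every second for 3 min. Each compound tested at 15 concentrations in triplicate.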
# [5] = p53 small molecule agonists, cell-based qHTS assay with human liver microsomes (AID 1963577)
# Method in brief: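 Cells carrying a p53-responsive bla reporter were rested 5 h (37 C, 5% CO2) before compound transfer. Human liver microsomes plus NADPH, 0.5 mg/mL final apiece, supplied metabolism during the 16 h 37 C exposure.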
# [6] = p53 small molecule agonists, cell-based qHTS assay with rat liver microsomes (AID 1963578)
# Method in brief: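 Fluorescence from a beta-lactamase reporter under a p53 response element was measured after cells had been incubated 16 h at 37 C with test compound and rat liver microsomes plus NADPH (0.5 mg/mL final each).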
# [7] = p53 small molecule agonists, cell-based qHTS assay with human liver microsomes: qHTS cell viability counter screen (AID 1963579); further: nearly all actives have a fitted effect of over 45% in size; further: potency means the concentration at half of the fitted maximal effect
# Method in brief: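 Seed p53RE-bla cells at 4,000 per well; incubate 5 h at 37 C; add compound, human liver microsomes and NADPH; incubate 16 h at 37 C; add CellTiter-Glo; after 30 min at room temperature, read luminescence.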
# [8] = p53 small molecule agonists, cell-based qHTS assay with rat liver microsomes: qHTS cell viability counter screen (AID 1963580); further: nearly all actives have a fitted effect of over 45% in size
# Method in brief: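 HCT-116 p53RE-bla, 4,000 cells/well, 5 h pre-incubation; cpd + rat liver microsomes 0.5 mg/mL + NADPH 0.5 mg/mL (final); 16 h, 37 C; CellTiter-Glo, 30 min RT; luminescence.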
# [9] = p53 small molecule agonists, cell-based qHTS assay: qHTS cell viability counter screen (AID 1963581); further: nearly all actives have a fitted effect of over 45% in size
# Method in brief: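 Cells: HCT-116 with p53 response element-driven beta-lactamase. Treatment: 16 h, 37 C, compounds in DMSO. Read: CellTiter-Glo luminescence after 30 min RT.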
# [10] = molecular target: 5-hydroxytryptamine receptor 2A (Homo sapiens) (UniProt P28223); assay: 5-hydroxytryptamine receptor 2A (HTR2A) small molecule antagonists, cell-based qHTS assay (AID 1963586); further: nearly all actives have a fitted effect of over 45% in size
# Method in brief: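 Antagonist-mode intracellular calcium assay: DOI (4 nM) added after 5 min compound pre-incubation at room temperature to dye-loaded HTR2A-CHO cells. Fluorescence followed for 3 min, sampled every second.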
# [11] = molecular target: 5-hydroxytryptamine receptor 2A (Homo sapiens) (UniProt P28223); assay: 5-hydroxytryptamine receptor 2A (HTR2A) small molecule agonists, cell-based qHTS assay (AID 1963587); further: nearly all actives have a fitted effect of over 30% in size
# Method in brief: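 Kinetic calcium-flux fluorescence (2 min, 1 sec intervals) after compound addition in agonist mode. HTR2A-CHO cells were cultured 18 h, then dye-loaded 1 h at 37 C.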
# [12] = molecular target: Muscarinic acetylcholine receptor M1 (Homo sapiens) (UniProt P11229); assay: Cholinergic receptor muscarinic 1 (CHRM1) small molecule antagonists, cell-based qHTS assay (AID 1963588); further: nearly all actives have a fitted effect of over 40% in size
# Method in brief: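 CHRM1-CHO calcium-flux assay, antagonist mode. Cells were seeded 18 h, dye-loaded 1 h at 37 C and given compound for 5 min at RT, then acetylcholine was added at 50nM. FDSS fluorescence was read 3 min; 15 concentrations, three runs.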
# [13] = molecular target: Muscarinic acetylcholine receptor M1 (Homo sapiens) (UniProt P11229); assay: Cholinergic receptor muscarinic 1 (CHRM1) small molecule agonists, cell-based qHTS assay (AID 1963589); further: nearly all actives have a fitted effect of over 35% in size
# Method in brief: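 Agonist-mode qHTS in CHO cells stably carrying human muscarinic M1. Intracellular calcium is tracked by fluorescence every second after compound transfer; each compound runs at 15 concentrations in three independent runs.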
# [14] = cAMP Responsive Elements (CRE) small molecule agonists, cell-based qHTS assay (AID 1963590)
# Method in brief: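 Agonist mode qHTS in CRE-bla HEK 293T cells: compounds dosed from DMSO for 3 h at 37 C/5% CO2, followed by LiveBLAzer B/G FRET substrate for 2 h at room temperature.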
# [15] = cAMP Responsive Elements (CRE) small molecule antagonists, cell-based qHTS assay (AID 1963591; active means well fitted inhibition curve with a large enough effect in the signal ratio in the repeat runs, not every such curve was filed as active; the % refers to the signal ratio)
# Method in brief: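 Antagonist mode: test compounds are co-incubated with the adenylyl cyclase activator NKH477 (0.25 uM final) on CRE-bla HEK293T cells for 3 h at 37 °C, followed by LiveBLAzer substrate loading.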
# [16] = molecular target: Beta-2 adrenergic receptor (Homo sapiens) (UniProt P07550); assay: Adrenergic beta2 receptor (ADRB2) small molecule antagonists, cell-based qHTS assay (AID 1963592); further: series mostly up to about 92 µM; nearly all actives have a fitted effect of over 50% in size
# Method in brief: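 Cells (CHO, stable ADRB2 overexpression) incubated 18-20hr at 37C; compounds added from DMSO; agonist mix (1nM isoproterenol, 100uM IBMX, 25uM Ro-20-1724) added; 0.5hr RT; d2-cAMP and anti-cAMP-cryptate added; 1hr RT; 665/615 nm read.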
# [17] = molecular target: D(2) dopamine receptor (Homo sapiens) (UniProt P14416); assay: Dopamine D2 receptor (DRD2) small molecule agonists, cell-based qHTS assay (AID 1963594); further: nearly all actives have a fitted effect of over 35% in size
# Method in brief: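 cAMP accumulation in DRD2-HEK293 cells measured by HTRF after 1 h detection; compounds added 10 min before NKH477 (200nM […]) forskolin-analogue stimulation, 30 min at room temperature, with Ro20-1724 present at 0.1 mM final.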
# [18] = molecular target: D(2) dopamine receptor (Homo sapiens) (UniProt P14416); assay: Dopamine D2 receptor (DRD2) small molecule antagonists, cell-based qHTS assay (AID 1963595; active means well fitted inhibition curve with a large enough effect in the signal ratio in the repeat runs, with a control signal flat; the % refers to the signal ratio)
# Method in brief: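 HTRF cAMP read-out at 665 and 620 nm emission (340 nm excitation). Antagonist mode: compounds were tested against 12 nM quinpirole in DRD2-HEK293 cells, with 200 nM NKH477 raising cAMP and 0.1 mM Ro20-1724 blocking its breakdown.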
# [19] = p53 small molecule agonists, cell-based qHTS assay (AID 1963582; active means well fitted activation curve with a large enough effect in the signal ratio in the repeat runs, not every such curve was filed as active; the % refers to the signal ratio)
# Method in brief: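 Quantitative HTS in p53RE-bla cells: after a 5 h settling period, compounds delivered in DMSO were left on cells for 16 h at 37 C, and reporter induction was measured as fluorescence following 2 h substrate loading.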
# [20] = molecular target: Beta-2 adrenergic receptor (Homo sapiens) (UniProt P07550); assay: Adrenergic beta2 receptor (ADRB2) small molecule agonists, cell-based qHTS assay (AID 1963593);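 further: CHO cells stably overexpressing human ADRB2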
# Method in brief: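 CHO cells stably over-expressing ADRB2 were plated overnight at 37C, then dosed with compounds plus a stimulation mix containing 100uM IBMX and 25uM Ro-20-1724 for 0.5hr at room temperature. cAMP was measured by HTRF competition, 1hr.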
# Chain of Gonadotropin-releasing hormone receptor (Homo sapiens) (P30968 whole entry, looked up): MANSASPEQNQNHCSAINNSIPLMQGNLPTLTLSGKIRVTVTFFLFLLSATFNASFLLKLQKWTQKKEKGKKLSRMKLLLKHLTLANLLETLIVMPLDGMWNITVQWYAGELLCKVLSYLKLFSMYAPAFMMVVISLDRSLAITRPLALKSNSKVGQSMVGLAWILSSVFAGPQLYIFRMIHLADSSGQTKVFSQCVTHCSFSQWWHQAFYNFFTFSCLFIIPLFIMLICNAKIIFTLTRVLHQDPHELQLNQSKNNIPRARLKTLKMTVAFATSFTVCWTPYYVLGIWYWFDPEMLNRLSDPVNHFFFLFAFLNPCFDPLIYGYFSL
# Chain of D(2) dopamine receptor (Homo sapiens) (P14416 whole entry, looked up): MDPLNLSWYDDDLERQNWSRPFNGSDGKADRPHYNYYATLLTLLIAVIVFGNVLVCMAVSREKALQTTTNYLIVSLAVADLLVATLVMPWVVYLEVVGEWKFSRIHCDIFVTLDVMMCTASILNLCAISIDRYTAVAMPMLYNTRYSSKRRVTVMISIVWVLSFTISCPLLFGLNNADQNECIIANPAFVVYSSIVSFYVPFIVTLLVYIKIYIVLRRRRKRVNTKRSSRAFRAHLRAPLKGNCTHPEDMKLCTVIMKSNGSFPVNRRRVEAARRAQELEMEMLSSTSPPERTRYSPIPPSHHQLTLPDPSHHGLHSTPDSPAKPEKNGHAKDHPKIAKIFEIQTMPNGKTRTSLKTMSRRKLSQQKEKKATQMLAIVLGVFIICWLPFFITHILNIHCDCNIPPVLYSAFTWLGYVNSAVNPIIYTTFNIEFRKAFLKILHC
# Chain of KiSS-1 receptor (Homo sapiens) (Q969F8 whole entry, looked up): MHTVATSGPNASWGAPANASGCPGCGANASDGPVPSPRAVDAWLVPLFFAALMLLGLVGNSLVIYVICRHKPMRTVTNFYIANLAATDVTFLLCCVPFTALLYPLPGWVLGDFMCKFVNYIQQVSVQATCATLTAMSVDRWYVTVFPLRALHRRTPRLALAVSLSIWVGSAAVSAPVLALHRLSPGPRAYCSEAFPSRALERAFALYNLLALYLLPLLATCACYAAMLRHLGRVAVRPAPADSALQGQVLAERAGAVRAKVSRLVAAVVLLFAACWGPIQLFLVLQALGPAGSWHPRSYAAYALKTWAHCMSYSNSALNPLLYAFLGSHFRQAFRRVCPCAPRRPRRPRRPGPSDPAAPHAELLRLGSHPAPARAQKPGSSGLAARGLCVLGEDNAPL
# Chain of Muscarinic acetylcholine receptor M1 (Homo sapiens) (P11229 whole entry, looked up): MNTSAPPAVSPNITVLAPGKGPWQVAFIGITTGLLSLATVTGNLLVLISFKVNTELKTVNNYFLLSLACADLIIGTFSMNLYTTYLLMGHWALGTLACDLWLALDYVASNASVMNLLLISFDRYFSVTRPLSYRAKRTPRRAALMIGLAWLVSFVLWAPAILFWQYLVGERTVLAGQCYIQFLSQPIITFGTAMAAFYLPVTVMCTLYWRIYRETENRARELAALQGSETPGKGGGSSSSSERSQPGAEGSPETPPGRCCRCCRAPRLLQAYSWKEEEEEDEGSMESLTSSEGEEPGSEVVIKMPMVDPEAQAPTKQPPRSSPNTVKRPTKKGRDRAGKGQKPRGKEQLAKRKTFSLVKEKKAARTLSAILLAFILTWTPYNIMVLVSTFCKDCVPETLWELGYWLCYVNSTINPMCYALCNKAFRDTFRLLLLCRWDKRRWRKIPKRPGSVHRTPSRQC
# Chain of 5-hydroxytryptamine receptor 2A (Homo sapiens) (P28223 whole entry, looked up): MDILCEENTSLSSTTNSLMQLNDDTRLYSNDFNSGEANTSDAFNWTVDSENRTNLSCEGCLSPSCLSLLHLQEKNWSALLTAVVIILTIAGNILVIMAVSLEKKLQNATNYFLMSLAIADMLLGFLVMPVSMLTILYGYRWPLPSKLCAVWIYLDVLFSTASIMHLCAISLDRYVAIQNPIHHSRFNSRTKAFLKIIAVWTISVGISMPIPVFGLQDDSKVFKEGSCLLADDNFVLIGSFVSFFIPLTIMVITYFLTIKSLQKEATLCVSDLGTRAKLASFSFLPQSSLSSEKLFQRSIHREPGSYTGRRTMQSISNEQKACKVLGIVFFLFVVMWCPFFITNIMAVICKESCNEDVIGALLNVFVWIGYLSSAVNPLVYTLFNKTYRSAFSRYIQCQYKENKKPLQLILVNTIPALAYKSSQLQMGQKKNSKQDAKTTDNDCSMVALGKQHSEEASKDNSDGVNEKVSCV
# Chain of Beta-2 adrenergic receptor (Homo sapiens) (P07550 whole entry, looked up): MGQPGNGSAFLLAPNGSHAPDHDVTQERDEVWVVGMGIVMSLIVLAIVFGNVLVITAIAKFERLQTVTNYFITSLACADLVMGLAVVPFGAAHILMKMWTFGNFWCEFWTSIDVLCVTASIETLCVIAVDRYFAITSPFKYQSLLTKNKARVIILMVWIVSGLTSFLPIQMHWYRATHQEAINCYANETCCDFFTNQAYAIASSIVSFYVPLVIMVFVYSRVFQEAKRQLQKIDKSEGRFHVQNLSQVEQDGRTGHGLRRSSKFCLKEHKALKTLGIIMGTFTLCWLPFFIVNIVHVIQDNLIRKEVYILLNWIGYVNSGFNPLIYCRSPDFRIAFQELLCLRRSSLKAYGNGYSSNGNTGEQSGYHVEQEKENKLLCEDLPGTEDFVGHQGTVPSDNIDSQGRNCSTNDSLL
Structure (SMILES),Potency [1],Potency [2],Potency [3],Potency [4],Potency [5],Potency [6],Potency [7],Potency [8],Potency [9],Potency [10],Potency [11],Potency [12],Potency [13],Potency [14],Potency [15],Potency [16],Potency [17],Potency [18],Potency [19],Potency [20]
CCCOCCOCCO,inactive,inactive,inactive,inactive,inactive,inactive,inactive,inactive,inactive,inactive,inactive,inactive,inactive,inactive,inactive,inactive,inactive,inactive,,
FC(F)(F)c1cccc(Cl)c1,inactive,inactive,inactive,inactive,inactive,inactive,inactive,inactive,,,inactive,inactive,inactive,inactive,inactive,inactive,inactive,,inactive,
NS(=O)(=O)c1cc2c(cc1Cl)NC(C1CC3C=CC1C3)NS2(=O)=O (stereo not given),inactive,inactive,inactive,inactive,inactive,inactive,3.97 µM (active),inactive,inactive,inactive,inactive,inactive,inactive,inactive,inactive,inactive,inactive,inactive,inactive,
CCC(=O)OC,inactive,inactive,inactive,inactive,inactive,inactive,inactive,inactive,inactive,inactive,inactive,inactive,inactive,inactive,,inactive,inactive,inactive,inactive,
CC(C)(C)C1CCCCC1O (stereo not given),inactive,inactive,inactive,inactive,inactive,inactive,inactive,inactive,inactive,inactive,,inactive,inactive,inactive,inactive,inactive,inactive,inactive,inactive,
C=CCOCC(O)CO (stereo not given),inactive,inactive,inactive,inactive,inactive,inactive,inactive,inactive,inactive,inactive,inactive,,inactive,inactive,inactive,inactive,inactive,inactive,inactive,inactive
Fc1c(F)c(F)c(Br)c(F)c1F,inactive,inactive,inactive,inactive,inactive,inactive,inactive,inactive,inactive,inactive,inactive,inactive,inactive,inactive,inactive,inactive,,inactive,inactive,
CCCCCCc1ccc(-c2ccc(C#N)cc2)cc1,inactive,13.4 µM (active),inactive,inactive,inactive,inactive,inactive,inactive,inactive,inactive,inactive,,inactive,inactive,,inactive,inactive,inactive,inactive,inactive
Cc1ccc(C(=O)O)cc1,inactive,inactive,inactive,inactive,inactive,inactive,inactive,inactive,inactive,inactive,inactive,inactive,inactive,inactive,inactive,,inactive,inactive,inactive,
CCSC(=O)N(CC)CC,inactive,inactive,inactive,inactive,inactive,inactive,inactive,inactive,inactive,,inactive,inactive,inactive,inactive,inactive,inactive,inactive,inactive,inactive,inactive
CCC(C(=O)NC(N)=O)c1ccccc1 (stereo not given),inactive,inactive,inactive,inactive,inactive,inactive,inactive,inactive,,inactive,inactive,inactive,inactive,inactive,inactive,inactive,inactive,inactive,inactive,
CCCCCC(=O)CC,inactive,inactive,inactive,inactive,inactive,inactive,inactive,inactive,inactive,inactive,,inactive,inactive,inactive,,,inactive,inactive,,inactive
O=c1[nH]c(=O)c2cn[nH]c2[nH]1,inactive,inactive,inactive,inactive,inactive,inactive,inactive,inactive,,inactive,inactive,inactive,inactive,inactive,inactive,inactive,inactive,inactive,inactive,inactive
O=S(=O)(O)c1cccc2ccccc12,inactive,inactive,inactive,inactive,inactive,inactive,inactive,inactive,inactive,inactive,inactive,inactive,inactive,inactive,inactive,inactive,,,,
